This note sets out measurements from PubChem BioAssay (NCI).

The assay in a line: NCI Yeast Anticancer Drug Screen. Data for the rad14 strain (AID 159).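 Note: 0% = growth of vehicle-treated control cultures.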 The settings on record: S. cerevisiae rad14 strain growth inhibition, active compounds read high. Here is the method: Growth inhibition of yeast strains with defined genetic alterations is measured as a screen for potential anti-cancer activity. Selected strains with alterations in DNA damage repair or cell cycle control were exposed to compounds and growth inhibition was measured relative to vehicle treated controls. The strain used in this assay is rad14

SMILES strings stand for the structures. About 79,000 compounds went through this panel and 15% of them were active in at least one assay; those are over-represented in the sample as a whole. Unmarked numbers belong to inactive results. Calls of active or inactive are those of the source. Cut-off read from the data, not from the text of the source: active = growth inhibition above about 70%; inactive = the rest.

Turning to `Cc1ccc2c(c1N)C(=O)c1ccccc1C2=O`, the growth inhibition reads like this: (at 1.2 µM) 3%; (at 3.7 µM) 5%; (at 11.0 µM) 8%; (at 33.0 µM) 9%; (at 100.0 µM) 16%.

In the case of `Oc1cccc2cccnc12`, the growth inhibition is 22% (at 1.2 µM); 85% (active) (at 3.7 µM); 98% (active) (at 11.0 µM); 98% (active) (at 33.0 µM); 98% (active) (at 100.0 µM).

In the case of `O=C(O)C1C2c3ccccc3C(c3ccccc32)C1C(=O)O` (stereo not given), the growth inhibition (at 1.2 µM) is -2%; the growth inhibition (at 3.7 µM) was 1%; the growth inhibition (at 11.0 µM) is 0%; the growth inhibition (at 33.0 µM) was -2%; the growth inhibition (at 100.0 µM) was 2%.

For the molecule `CC1CN=C(Nc2ccccc2)S1` (stereo not given), the growth inhibition runs as follows: (at 1.2 µM) -49%; (at 3.7 µM) -54%; (at 11.0 µM) -58%; (at 33.0 µM) -51%; (at 100.0 µM) -41%.

For `COC(=O)C(F)C(Br)C(=O)OC` (stereo not given), the growth inhibition was 5% (at 1.2 µM); 67% (at 3.7 µM); 93% (active) (at 11.0 µM); 97% (active) (at 33.0 µM); 96% (active) (at 100.0 µM).

Regarding `CC[C@@]1(O)C(=O)OCc2c1cc1n(c2=O)Cc2cc3c(NC(=O)CN)cccc3nc2-1`, the growth inhibition runs as follows: (at 1.2 µM) 2%; (at 3.7 µM) -4%; (at 11.0 µM) 0%; (at 33.0 µM) -4%; (at 100.0 µM) -1%.

In the case of `COC1CC(CC2CCC(C)C(C(C)C(=O)O)O2)OC2(OC(C)(C3CCC(C)(C4OC(C5OC(O)(CO)C(C)CC5C)CC4C)O3)CC2C)C1C` (stereo not given), the growth inhibition (at 1.2 µM) was 5%; the growth inhibition (at 3.7 µM) is -6%; the growth inhibition (at 11.0 µM) was -4%; the growth inhibition (at 33.0 µM) was 89% (active); the growth inhibition (at 100.0 µM) is 96% (active).

Regarding `Oc1cccnc1[Se]`, the growth inhibition is, setting by setting: (at 1.2 µM) 1%; (at 3.7 µM) 1%; (at 11.0 µM) 5%; (at 33.0 µM) 95% (active); (at 100.0 µM) 99% (active).
